Laboratory results published in PubChem BioAssay (Tox21).
Results filed as inconclusive are left out. Active and inactive are the calls of the source. Unless noted, calls come from the whole dose curve; as a rule, active = well fitted curve in the direction sought with a large enough effect in the repeat runs; inconclusive = weak or mixed curves; inactive = no such curve, though single readings can be large; an effect the other way counts as inactive or inconclusive.

Experiments:
[1] = qHTS RealTime-Glo MT Cell Viability Assay in HEK293 cells - 8 hour (AID 1224887); note: nearly all actives have a fitted effect of over 50% in size; note: potency is the fitted concentration of half-maximal effect; for activity change, negative = cytotoxicity: top concentration of the series differs between compounds
Summary of the method: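 Nonlytic bioluminescent viability monitoring. HEK293 at 600 cells/well with reagent; 5 h settle; compound transfer by pintool; plates held at 37 C and read at set time points.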

[2] = A CellTox Green Cytotoxicity Assay to monitor cytotoxicity in HEK293 cells - 16 hour (AID 1224888); note: nearly all actives have a fitted effect of over 35% in size
Summary of the method: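 Cytotoxicity was tracked continuously in HEK293 cells by a DNA-binding dye excluded from viable cells. Compounds were transferred in DMSO 5 h after seeding; fluorescence was recorded at intervals up to 40 h.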

[3] = qHTS RealTime-Glo MT Cell Viability Assay in HepG2 cells - 0 hour (AID 1224889); note: nearly all actives have a fitted effect of over 50% in size; note: potency is the fitted concentration of half-maximal effect
Summary of the method: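 HepG2 cells (600/well) were dispensed with RealTime-Glo reagents, incubated 5 h at 37 °C, then treated with compounds in DMSO for up to 40 h. Nonlytic NanoLuc luminescence reflecting viable cells was read at each stated time point.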

[4] = qHTS assay to identify small molecule antagonists of the estrogen receptor alpha (ER-alpha) signaling pathway using the BG1 cell line in the presence of 0.1 nM 17-beta-estradiol - cell viability counter screen (AID 1259241); note: nearly all actives have a fitted effect of over 40% in size
Summary of the method: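 VM7Luc4E2 cells (endogenous full-length ER-alpha, 4xERE-luciferase), cultured 5 days in charcoal-stripped serum, exposed to compounds with 0.1 nM 17beta-estradiol (final) for 22 hr at 37C. Viability read in same wells as live-cell protease fluorescence after 30 min.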

[5] = qHTS assay to identify small molecule antagonists of the androgen receptor (AR) signaling pathway using the MDA cell line in the presence of 0.5 nM R1881 - cell viability counter screen (AID 1259242); note: nearly all actives have a fitted effect of over 45% in size
Summary of the method: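 Cytotoxicity toward MDA-kb2 cells is measured by CellTiter-Fluor live-cell protease fluorescence after 16 hr compound exposure at 37C in the presence of 0.5 nM R1881 stimulator.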

[6] = biological target: Estrogen receptor (Homo sapiens) (UniProt P03372); assay: qHTS assay to identify small molecule antagonists of the estrogen receptor alpha (ER-alpha) signaling pathway using the BG1 cell line in the presence of 0.1 nM 17-beta-estradiol (AID 1259244); note: nearly all actives have a fitted effect of over 50% in size
Summary of the method: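 After 5 days in hormone-depleted medium (charcoal-stripped serum, no phenol red), VM7Luc4E2 cells were seeded, incubated 24 h, then co-treated with compound and 0.1 nM (final) estradiol for 22 h before luminescence detection.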

[7] = qHTS assay to identify small molecule HDAC inhibitors (AID 1259364); note: top concentration of the series differs between compounds; nearly all actives have a fitted effect of over 45% in size
Summary of the method: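 Homogeneous cell-based luminescent assay of endogenous class I/II HDAC activity; HCT-116 cells, 2 h compound exposure, 30 min HDAC-Glo development at RT.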

[8] = qHTS assay to identify small molecule HDAC inhibitors - cell viability counter screen (AID 1259365); note: series mostly up to about 92 µM; nearly all actives have a fitted effect of over 50% in size
Summary of the method: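 Wild-type HCT-116 cells, 1,500/well, cultured overnight, then compound-treated 2 h at 37 C. Viability measured as ATP luminescence with CellTiter-Glo after 30 min at room temperature.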

[9] = qHTS assay to identify small molecule phospholipidosis (PLD) inducers (AID 1259344; active = well fitted curve in the direction sought with a large enough effect; an effect the other way counts as inactive or inconclusive)
Summary of the method: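 Phospholipidosis is scored by imaging LipidTOX-stained pits in HepG2 cells exposed to compound for 24 h at 37 C; pit counts and integrated intensities per well and per cell serve as outputs.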

[10] = A CellTox Green Cytotoxicity Assay to monitor cytotoxicity in HepG2 cells - 8 hour (AID 1224890); note: nearly all actives have a fitted effect of over 45% in size; note: potency is the fitted concentration of half-maximal effect
Summary of the method: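 Real-time, homogeneous cytotoxicity readout: dead-cell DNA staining by CellTox Green in HepG2 monolayers, fluorescence measured at timed intervals up to 40 h of continuous compound exposure.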
% is set by controls: 0 for no effect and ±100 for the full control effect.

Sequence of Estrogen receptor (Homo sapiens) (P03372 whole entry, looked up): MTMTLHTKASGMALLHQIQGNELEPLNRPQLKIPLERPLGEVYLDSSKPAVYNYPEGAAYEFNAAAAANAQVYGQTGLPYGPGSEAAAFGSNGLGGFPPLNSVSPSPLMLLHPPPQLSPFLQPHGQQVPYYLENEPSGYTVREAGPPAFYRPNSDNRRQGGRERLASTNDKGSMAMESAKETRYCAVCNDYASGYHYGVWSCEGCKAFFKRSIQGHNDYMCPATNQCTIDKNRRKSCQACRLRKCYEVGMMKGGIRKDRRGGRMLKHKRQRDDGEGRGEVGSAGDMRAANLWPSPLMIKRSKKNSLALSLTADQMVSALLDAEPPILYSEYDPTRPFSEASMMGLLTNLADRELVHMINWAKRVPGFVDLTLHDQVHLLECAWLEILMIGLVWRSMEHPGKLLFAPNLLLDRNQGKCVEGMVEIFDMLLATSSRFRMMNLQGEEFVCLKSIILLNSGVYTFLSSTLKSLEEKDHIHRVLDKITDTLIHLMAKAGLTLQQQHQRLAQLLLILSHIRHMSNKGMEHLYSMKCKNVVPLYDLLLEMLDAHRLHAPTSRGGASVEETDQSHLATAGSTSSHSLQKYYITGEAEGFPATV

CCCCCN(CCCOC)C(=O)C(CCC(=O)O)NC(=O)c1ccc(Cl)c(Cl)c1 (stereo unspecified)
inactive: Potency [1] | Potency [2] | Potency [3] | Potency [4] | Potency [5] | Potency [6] | Potency [7] | outcome [8]

NS(=O)(=O)c1cc2c(cc1Cl)NC(CC1CCCC1)NS2(=O)=O (stereo unspecified)
inactive: Potency [1] | Potency [2] | Potency [3] | Potency [4] | Potency [5] | outcome [9] | Potency [7] | outcome [8]

CCCCCCCCCCCCCCCC(=O)NCCO
active: Potency [10] 6.01 µM
inactive: Potency [1] | Potency [2] | Potency [3] | Potency [5] | outcome [9] | Potency [7] | outcome [8]

NC(=O)NNC(N)=O
inactive: Potency [1] | Potency [2] | Potency [10] | Potency [4] | Potency [5] | Potency [6] | Potency [7] | outcome [8]

CCCCCCCCCCCCCC(=O)OC
inactive: Potency [1] | Potency [2] | Potency [3] | Potency [10] | Potency [5] | Potency [6] | Potency [7] | outcome [8]

CCCCC/C=C/CC(=O)OC
inactive: Potency [1] | Potency [2] | Potency [3] | Potency [10] | Potency [5] | Potency [7]

Cc1ccccc1OCC1CO1 (stereo unspecified)
inactive: Potency [1] | Potency [2] | Potency [10] | Potency [4] | Potency [5] | Potency [6] | Potency [7] | outcome [8]

F[Si-2](F)(F)(F)(F)F
inactive: Potency [1] | Potency [2] | Potency [10] | Potency [4] | Potency [5] | Potency [6] | outcome [9] | Potency [7] | outcome [8]

NS(=O)(=O)c1cc2c(cc1Cl)NC(C(Cl)Cl)NS2(=O)=O (stereo unspecified)
inactive: Potency [1] | Potency [2] | Potency [3] | Potency [10] | Potency [5] | outcome [9] | Potency [7]

O=S(=O)(O)c1cc(O)ccc1O
inactive: Potency [1] | Potency [2] | Potency [3] | Potency [10] | Potency [7] | outcome [8]

CC1=CC[C@H](CC=O)C1(C)C
inactive: Potency [1] | Potency [2] | Potency [10] | Potency [4] | Potency [5] | Potency [6] | Potency [7] | outcome [8]

C=CCCCCCCCCCCC
inactive: activity change, negative = cytotoxicity [1] 3.08% [at 6.97 µM] | activity change [2] -0.692% [at 6.97 µM, active compounds read high] | activity change, negative = cytotoxicity [3] 5.28% [at 6.97 µM] | cytotoxicity increase [10] 4.2% [at 6.97 µM] | viability change, negative = cytotoxic [5] 0.96% [at 8.39 µM] | activity change, negative = inhibition [6] 8.3% [at 8.39 µM] | activity change, negative = inhibition [7] 4.91% [at 8.39 µM] | activity change, negative = cytotoxicity [8] 4.34% [at 8.39 µM]

CCCOC(=O)CCCCC(=O)OCCC
inactive: Potency [1] | Potency [2] | Potency [3] | Potency [10] | Potency [5] | Potency [6] | Potency [7] | outcome [8]

CC1=NN(c2ccc(S(=O)(=O)O)cc2)C(=O)C1N=Nc1ccccc1 (stereo unspecified)
inactive: Potency [1] | Potency [2] | Potency [3] | Potency [6] | Potency [7]

OCCCCCCCl
inactive: Potency [1] | Potency [2] | Potency [10] | Potency [4] | Potency [5] | Potency [6] | Potency [7] | outcome [8]

CN[C@@H]1[C@H](O)[C@H](NC)[C@H]2O[C@@]3(O)C(=O)C[C@@H](C)O[C@H]3O[C@@H]2[C@H]1O
inactive: Potency [1] | Potency [2] | Potency [10] | Potency [4] | Potency [5] | Potency [6] | outcome [9] | Potency [7] | outcome [8]

O=C(O)c1c(Cl)ccc(Cl)c1Cl
inactive: Potency [1] | Potency [2] | Potency [10] | Potency [4] | Potency [5] | Potency [6] | Potency [7] | outcome [8]

CCCCCCCC/C=C\CCCCCCCC(=O)OC[C@@H](O)[C@H]1OC[C@H](O)[C@H]1O
inactive: Potency [1] | Potency [2] | Potency [10] | Potency [4] | Potency [5] | Potency [6] | outcome [9] | Potency [7]

CC(=O)OCC(=O)[C@@]1(O)[C@H](OC(C)=O)C[C@H]2[C@@H]3CCC4=CC(=O)C=C[C@]4(C)[C@@]3(F)[C@@H](O)C[C@@]21C
inactive: Potency [1] | Potency [2] | Potency [10] | Potency [4] | Potency [5] | Potency [6] | outcome [9] | Potency [7]

C[C@@H]1C[C@H]2[C@@H]3C[C@H](F)C4=CC(=O)C=C[C@]4(C)[C@@]3(F)[C@@H](O)C[C@]2(C)[C@@]1(O)C(=O)CO
inactive: Potency [1] | Potency [2] | Potency [4] | Potency [5] | outcome [9] | Potency [7] | outcome [8]
active: Potency [3] 21.3 µM

CCCCOC(=O)[C@@H](C)Oc1ccc(Oc2ccc(C(F)(F)F)cn2)cc1
inactive: Potency [2] | Potency [10] | Potency [4] | Potency [5] | Potency [6] | Potency [7] | outcome [8]
active: Potency [1] 24.7 µM

CCOC(=O)OCC/C(SC(=O)OCC)=C(\C)N(C=O)Cc1cnc(C)nc1N
inactive: Potency [1] | Potency [2] | Potency [3] | Potency [10] | Potency [5] | PLD induction [9] 2.13% [at 1.53 µM] | Potency [7] | outcome [8]

CCCCCCCC[Si](OCC)(OCC)OCC
inactive: Potency [1] | Potency [2] | Potency [3] | Potency [10] | Potency [7] | outcome [8]

CC(=O)OC[C@H]1O[C@@H](OC(C)=O)[C@H](OC(C)=O)[C@@H]1OC(C)=O
inactive: Potency [1] | Potency [2] | Potency [10] | Potency [4] | Potency [5] | Potency [6] | Potency [7] | outcome [8]

CC(C)COC(=O)CC(C(=O)OCC(C)C)S(=O)(=O)O (stereo unspecified)
inactive: Potency [1] | Potency [2] | Potency [10] | Potency [4] | Potency [5] | Potency [6] | Potency [7] | outcome [8]

O=C(c1ccc2c(c1)C(=O)OC2=O)c1ccc2c(c1)C(=O)OC2=O
inactive: Potency [1] | Potency [2] | Potency [3] | Potency [10] | Potency [5] | Potency [7] | outcome [8]

c1ccccc1
inactive: Potency [1] | Potency [2] | Potency [3] | Potency [10] | Potency [7] | outcome [8]

CCCCCCCCCCCCC
inactive: Potency [1] | Potency [2] | Potency [3] | Potency [10] | Potency [5] | Potency [6] | Potency [7] | outcome [8]

CCN(CCC#N)c1ccccc1
inactive: Potency [1] | Potency [2] | Potency [3] | Potency [10] | Potency [6] | Potency [7] | outcome [8]

O=C(O)Cc1cccc(-c2cc(CCCCCCc3ccc(O[C@H]4O[C@H](CO)[C@@H](O)[C@H](O)[C@@H]4O)c(-c4cccc(CC(=O)O)c4)c3)ccc2O[C@H]2O[C@H](CO)[C@@H](O)[C@H](O)[C@@H]2O)c1
inactive: activity change, negative = cytotoxicity [1] 11.8% [at 0.29 µM] | activity change [2] -7.34% [at 0.29 µM, active compounds read high] | cytotoxicity increase [10] 23.5% [at 0.29 µM] | activity change, negative = cytotoxicity [4] -0.713% [at 0.349 µM] | viability change, negative = cytotoxic [5] -0.767% [at 0.349 µM] | outcome [9] | activity change, negative = inhibition [7] 0.203% [at 0.349 µM] | activity change, negative = cytotoxicity [8] -0.936% [at 0.349 µM]

C=CCOc1cc(Cl)ccc1C(=O)NCCN(CC)CC
inactive: Potency [1] | Potency [2] | Potency [3] | Potency [10] | Potency [7] | outcome [8]

O=S(=O)(O)SSS(=O)(=O)O
inactive: Potency [1] | Potency [2] | Potency [10] | Potency [4] | Potency [5] | Potency [7] | outcome [8]
